PubChem BioAssay (Tox21)
Records with an inconclusive call do not appear. Entries that show only a call come without a potency. Values without a mark were called inactive. Activity calls are given as the source filed them. Unless noted, calls come from the whole dose curve; as a rule, active = well fitted curve in the direction sought with a large enough effect in the repeat runs; inconclusive = weak or mixed curves; inactive = no such curve, though single readings can be large; an effect the other way counts as inactive or inconclusive.

Legend:
[1] = qHTS assay to identify small molecule agonists of the RXR signaling pathway - cell viability counter screen (AID 1159529); note: nearly all actives have a fitted effect of over 50% in size; note: potency is the fitted concentration of half-maximal effect
Method in brief: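 In this parallel viability measure, GeneBLAzer RXR-alpha HEK 293T cells (2% charcoal-stripped FBS) were given a 5 hr preincubation, treated with compounds 16 hr at 37 C, and read by CellTiter-Glo luminescence.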

[2] = qHTS assay to identify small molecule antagonists of the retinoid acid receptor (RAR) signaling pathway - cell viability counter screen (AID 1159551); note: nearly all actives have a fitted effect of over 35% in size
Method in brief: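 C3RL4 RARE-luciferase cells, 1,000/well, incubated overnight, then dosed with compound plus 1 uM retinol (final). After 6 hr at 37 C, viability read by CellTiter-Glo ATP luminescence following 30 min at room temperature.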

[3] = qHTS assay to identify small molecule agonists of the retinoic acid receptor (RAR) signaling pathway (AID 1159553)
Method in brief: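 C3RL4 RARE-luciferase cells were seeded at 1,000/well and grown overnight at 37 C, then exposed to compounds for 6 hr at 37 C, 5% CO2. Luciferase reagent was added and luminescence was read after 30 min at room temperature.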

[4] = qHTS assay to identify small molecule antagonists of the estrogen related receptor (ERR) signaling pathway from Tox21 library - cell viability counter screen (AID 1224834); note: nearly all actives have a fitted effect of over 30% in size
Method in brief: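 ERR reporter cells, 2,000 per well, rested 6 h, then exposed to compound in DMSO for 17.5 hours at 37 C. Viability read as fluorescence after 30 min with CellTiter-Fluor.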

[5] = target: Luciferin 4-monooxygenase (Photinus pyralis) (UniProt P08659); test: qHTS assay to identify small molecule inhibitors of firefly luciferase (AID 1224835); note: series mostly up to about 120 µM; nearly all actives have a fitted effect of over 25% in size
Chain of Luciferin 4-monooxygenase (Photinus pyralis) (P08659 whole entry, looked up): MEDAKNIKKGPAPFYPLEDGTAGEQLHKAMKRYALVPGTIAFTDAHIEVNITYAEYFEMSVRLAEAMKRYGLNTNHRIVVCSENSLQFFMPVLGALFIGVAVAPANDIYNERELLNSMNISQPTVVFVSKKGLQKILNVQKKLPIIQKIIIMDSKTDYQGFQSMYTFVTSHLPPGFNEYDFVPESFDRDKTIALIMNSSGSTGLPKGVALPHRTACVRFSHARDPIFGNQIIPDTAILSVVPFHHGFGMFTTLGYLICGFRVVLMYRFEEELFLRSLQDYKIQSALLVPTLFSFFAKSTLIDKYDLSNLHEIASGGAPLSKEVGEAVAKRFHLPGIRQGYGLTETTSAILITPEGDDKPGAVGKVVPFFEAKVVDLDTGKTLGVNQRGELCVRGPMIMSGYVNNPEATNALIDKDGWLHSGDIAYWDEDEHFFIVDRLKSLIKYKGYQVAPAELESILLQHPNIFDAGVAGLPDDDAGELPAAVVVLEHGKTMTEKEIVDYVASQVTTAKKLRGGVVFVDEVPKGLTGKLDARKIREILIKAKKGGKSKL
Method in brief: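 Quantitative HTS format; KM concentrations of both substrates. Purified P. pyralis FLuc activity quantified from luminescence images.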

[6] = qHTS assay to identify small molecule agonists of the constitutive androstane receptor (CAR) signaling pathway - cell viability counter screen (AID 1224836); note: series mostly up to about 92 µM; nearly all actives have a fitted effect of over 45% in size
Method in brief: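 Using CellTiter-Fluor, viability of HepG2 cells harbouring hCAR and CYP2B6-2.2kb was measured following 23 h incubation with a 15-concentration compound series plus PK11195 (0.75 uM final).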

[7] = qHTS assay to identify small molecule antagonists of the constitutive androstane receptor (CAR) signaling pathway - cell viability counter screen (AID 1224837); note: series mostly up to about 92 µM; nearly all actives have a fitted effect of over 45% in size
Method in brief: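 HepG2 cells stably carrying hCAR and CYP2B6-2.2kb reporter, stimulated with 50 nM CITCO and compounds at 15 concentrations for 23 h at 37 C. Viability measured by CellTiter-Fluor fluorescence.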

[8] = qHTS assay to identify small molecule antagonists of the estrogen related receptor signaling pathway with the pleiotropic PPARgamma coactivator (PGC) from Tox21 10K library - cell viability counter screen (AID 1224840; active = well fitted cell-killing curve with a large enough effect in the repeat runs, not every such curve was filed as active; note: nearly all actives have a fitted effect of over 40% in size)
Method in brief: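 PGC/ERR cells (2,000/well) plated 6 h, then compound-treated for 17.5 h at 37 C. Viability measured by CellTiter-Fluor fluorescence after 30 min at 37 C, multiplexed with the pathway assay.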

[9] = target: Nuclear receptor subfamily 1 group I member 3 (Homo sapiens) (UniProt Q14994); test: qHTS assay to identify small molecule agonists of the constitutive androstane receptor (CAR) signaling pathway (AID 1224839); note: series mostly up to about 92 µM; nearly all actives have a fitted effect of over 15% in size
Chain of Nuclear receptor subfamily 1 group I member 3 (Homo sapiens) (Q14994 whole entry, looked up): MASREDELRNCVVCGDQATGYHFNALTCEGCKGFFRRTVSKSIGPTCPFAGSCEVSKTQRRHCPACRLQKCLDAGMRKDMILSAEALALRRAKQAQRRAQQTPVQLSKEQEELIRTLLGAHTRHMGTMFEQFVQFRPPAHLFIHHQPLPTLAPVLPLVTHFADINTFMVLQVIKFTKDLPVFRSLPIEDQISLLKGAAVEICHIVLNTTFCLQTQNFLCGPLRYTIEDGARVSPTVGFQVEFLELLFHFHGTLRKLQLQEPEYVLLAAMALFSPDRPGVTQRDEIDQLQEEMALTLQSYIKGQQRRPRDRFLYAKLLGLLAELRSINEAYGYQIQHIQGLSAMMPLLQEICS
Method in brief: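 Double-stable HepG2 cells (hCAR, CYP2B6-2.2kb) seeded 4 h before compound addition. Exposure 24 h with 0.75 uM PK11195 final. Luciferase detected by ONE-Glo.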

[10] = qHTS assay to identify small molecule agonists of the estrogen related receptor signaling pathway with the pleiotropic PPARgamma coactivator (PGC) from Tox21 10K library (AID 1224842); note: nearly all actives have a fitted effect of over 15% in size
Method in brief: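 PGC/ERR reporter cells (NTP line) were seeded 2,000 per well, rested 6 h at 37 C/5% CO2, then pin-dosed with compounds in DMSO for 18 h at 37 C; luciferase read by One-Glo luminescence after 30 min at room temperature.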

[11] = target: Nuclear receptor subfamily 1 group I member 3 (Homo sapiens) (UniProt Q14994); test: qHTS assay to identify small molecule antagonists of the constitutive androstane receptor (CAR) signaling pathway (AID 1224838); note: nearly all actives have a fitted effect of over 40% in size
Method in brief: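 HepG2 cells stably carrying hCAR and a CYP2B6-2.2kb luciferase reporter, seeded 4 hrs before compound (15 concentrations). Stimulated with 50 nM CITCO for 24 hr at 37 C. ONE-Glo luminescence read after 30 min at room temperature.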

[12] = qHTS assay to identify small molecule antagonists of the retinoic acid receptor (RAR) signaling pathway (AID 1159552; note: nearly all actives have a fitted effect of over 50% in size)
Method in brief: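 C3RL4 RARE-luc cells, overnight plating; retinol 1 uM final added right after compound; 6 hr 37 C; luciferase read at 30 min RT.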

[13] = qHTS assay to identify small molecule antagonists of the estrogen related receptor (ERR) signaling pathway - cell viability counter screen (AID 1224818); note: series mostly up to about 46 µM
Method in brief: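 ERR cells, 2,000 per well, compound added after 6 h and incubated 17.5 h at 37 C. Viability read by CellTiter-Fluor fluorescence after a further 30 min at 37 C.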

[14] = qHTS assay to identify small molecule antagonists of the estrogen related receptor signaling pathway with the pleiotropic PPARgamma coactivator (PGC) cell viability counter screen (AID 1224822; note: series mostly up to about 46 µM)
Method in brief: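 PGC/ERR cells rested 6 h, then compound-treated 17.5 h at 37 C. CellTiter-Fluor added for 30 min at 37 C, viability measured by fluorescence intensity.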

[15] = qHTS assay to identify small molecule antagonists of the estrogen related receptor signaling pathway with the pleiotropic PPARgamma coactivator (PGC) from Tox21 10K library (AID 1224841; call rule not given here; note: series mostly up to about 92 µM; actives are mostly falling curves and most rising ones were filed inactive; nearly all actives have a fitted effect of over 50% in size)
Method in brief: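 PGC/ERR cell line, 2,000 cells/well, pre-incubated 6 hours at 37 C, then exposed to compounds for 18 hours at 37 C; luciferase read with One-Glo luminescence after 30 min at room temperature.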

| SMILES | Potency [1] | outcome [2] | Potency [3] | Potency [4] | Potency [5] | Potency [6] | Potency [7] | Potency [8] | Potency [9] | Potency [10] | Potency [11] | outcome [12] | outcome [13] | outcome [14] | Potency [15] |
| --- | --- | --- | --- | --- | --- | --- | --- | --- | --- | --- | --- | --- | --- | --- | --- |
| O=c1[nH][nH]c2ccccc12 | inactive | inactive | inactive | inactive | inactive | inactive | inactive | inactive | – | – | – | – | – | – | – |
| CCCCCO | inactive | inactive | – | inactive | inactive | inactive | inactive | inactive | inactive | inactive | – | – | – | – | – |
| CC(O)C(C)O (stereo not given) | inactive | inactive | – | inactive | inactive | inactive | inactive | inactive | inactive | – | – | – | – | – | – |
| Clc1cccc(C(c2ccc3nc[nH]c3c2)n2ccnc2)c1 (stereo not given) | inactive | inactive | – | inactive | inactive | inactive | inactive | inactive | – | – | inactive | – | – | – | – |
| FC(F)(Cl)C(F)(Cl)Cl | inactive | inactive | – | inactive | inactive | inactive | inactive | inactive | – | – | inactive | – | – | – | – |
| O=c1[nH]nc(-c2ccc([N+](=O)[O-])o2)o1 | inactive | inactive | – | – | inactive | – | – | – | – | inactive | inactive | inactive | – | – | – |
| NC(=O)c1ccccc1 | inactive | inactive | inactive | inactive | inactive | inactive | inactive | – | inactive | – | inactive | – | inactive | inactive | – |
| Nc1cccc2c(=O)[nH][nH]c(=O)c12 | 5.52 µM (active) | inactive | inactive | – | inactive | inactive | inactive | inactive | inactive | inactive | – | – | – | – | – |
| O=S(=O)(O)c1cc(Cl)c(Cl)cc1Cl | inactive | inactive | – | inactive | inactive | inactive | inactive | inactive | – | – | inactive | – | – | – | – |
| C=CC(C)CCC=C(C)C (stereo not given) | inactive | inactive | inactive | inactive | inactive | inactive | inactive | inactive | – | – | – | – | – | – | – |
| CC1(C)C(=O)NC(=O)N1CO | inactive | inactive | – | inactive | inactive | inactive | inactive | inactive | inactive | – | inactive | – | – | – | – |
| CC(=O)c1cccnc1 | inactive | inactive | – | inactive | inactive | inactive | inactive | inactive | inactive | inactive | – | – | – | – | inactive |
| O=C(O)c1c2ccccc2cc2ccccc12 | inactive | inactive | – | inactive | inactive | inactive | inactive | inactive | – | – | – | – | – | – | – |
| Nc1nc(Cl)nc2c1ncn2[C@H]1C[C@H](O)[C@@H](CO)O1 | inactive | inactive | – | inactive | inactive | inactive | inactive | inactive | – | – | – | – | – | – | – |
| O=P(c1ccccc1)(c1ccccc1)c1ccccc1 | inactive | inactive | – | inactive | inactive | inactive | inactive | inactive | – | – | inactive | – | – | – | – |
| CC(C)(C(=O)O)c1ccc(C(O)CCCN2CCC(C(O)(c3ccccc3)c3ccccc3)CC2)cc1 (stereo not given) | inactive | inactive | – | inactive | inactive | inactive | inactive | inactive | inactive | – | – | – | inactive | inactive | – |
| CCCCCCCCCCCCN1CCOCC1 | inactive | inactive | – | inactive | inactive | inactive | inactive | inactive | inactive | inactive | inactive | – | – | – | inactive |
| C=CC(O)CCCCC (stereo not given) | inactive | inactive | – | inactive | inactive | inactive | inactive | inactive | – | inactive | inactive | – | – | – | – |
| O=C(Cl)c1cc(Cl)cc(Cl)c1 | inactive | inactive | – | inactive | inactive | inactive | inactive | inactive | inactive | – | – | – | – | – | – |
| CC(=O)OCC(=O)[C@@]1(O)CC[C@H]2[C@@H]3CCC4=CC(=O)C=C[C@]4(C)[C@@]3(F)[C@@H](O)C[C@@]21C | inactive | inactive | – | inactive | inactive | inactive | inactive | inactive | – | – | – | – | – | – | – |
| OCCCO | inactive | inactive | – | inactive | inactive | inactive | inactive | inactive | – | – | – | inactive | – | – | – |
| C=CC(C)(O)CC/C=C(/C)CCC=C(C)C (stereo not given) | inactive | inactive | – | inactive | inactive | inactive | inactive | inactive | – | – | – | – | – | – | – |
| CCCCOC(=O)CC#N | inactive | inactive | – | inactive | inactive | inactive | inactive | inactive | inactive | – | – | inactive | – | – | – |
| CCCCCCCCCC(C)C=O (stereo not given) | inactive | inactive | – | inactive | – | inactive | inactive | inactive | inactive | – | – | inactive | – | – | – |
| CCc1cnc(C(=O)O)c(C(=O)O)c1 | inactive | inactive | – | inactive | inactive | inactive | inactive | inactive | inactive | – | inactive | – | – | – | – |
